Reference: PubChem BioAssay AID743096 (Vanderbilt Specialized Chemistry Center, 2013)

What follows are compounds tested against Muscarinic acetylcholine receptor M2 (Homo sapiens) (UniProt P08172) (assay: potentiation of ACh response at M2 – cell-based, human M2, selectivity assay for M5 PAM discovery project (AID 743096)). Conditions: CHO-K1 hM2/Gqi5, calcium flux, ACh EC20 potentiation; series mostly up to 30 µM; percent of max ACh response: at the top concentration;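 active = calcium signal above 60% of the top acetylcholine response at human muscarinic M5 receptors, as a positive modulator; inactive = the rest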.
Muscarinic acetylcholine receptor M2 (Homo sapiens), sequence (P08172 whole entry, looked up): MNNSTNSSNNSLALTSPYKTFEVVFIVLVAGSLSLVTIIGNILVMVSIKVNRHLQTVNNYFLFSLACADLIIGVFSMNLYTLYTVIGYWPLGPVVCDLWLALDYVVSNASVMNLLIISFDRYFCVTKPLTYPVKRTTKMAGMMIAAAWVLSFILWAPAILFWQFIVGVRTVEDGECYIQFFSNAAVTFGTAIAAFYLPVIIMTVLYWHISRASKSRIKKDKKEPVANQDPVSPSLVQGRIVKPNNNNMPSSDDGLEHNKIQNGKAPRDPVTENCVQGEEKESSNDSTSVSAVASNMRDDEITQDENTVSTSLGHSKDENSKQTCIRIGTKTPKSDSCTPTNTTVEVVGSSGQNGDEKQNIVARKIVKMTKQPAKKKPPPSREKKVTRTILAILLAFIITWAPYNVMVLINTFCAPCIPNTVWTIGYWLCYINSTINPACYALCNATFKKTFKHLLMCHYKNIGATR

Percent of max ACh response, inactive:
CCN(Cc1ccccc1Cl)C(=O)C1CCN(S(=O)(=O)c2ccc3[nH]ncc3c2)CC1 9.88
CCN(Cc1ccccc1)C(=O)C1CCN(S(=O)(=O)c2ccc(OC)cc2)CC1 18.5
CCN(C(=O)C1CCN(S(=O)(=O)c2ccc3[nH]ncc3c2)CC1)[C@H](C)c1ccccc1 22.4
CCN(C(=O)C1CCN(S(=O)(=O)c2ccc(OC)cc2)CC1)[C@H](C)c1ccccc1 28.7
CCN(Cc1ccccc1)C(=O)C1CCN(S(=O)(=O)c2ccc3c(c2)OCCO3)CC1 24
CCN(Cc1ccccc1C(F)(F)F)C(=O)C1CCN(S(=O)(=O)c2ccc3[nH]ncc3c2)CC1 18.9
